Bioassay records (PubChem)
TWEAK-Fn14 inh: inhibitors of TWEAK-Fn14 signaling, primary screen, luciferase reporter cells, uHTS | inhibition, % at 10 µM | 360,000 compounds, 2% hits | TWEAK-stimulated Fn14 reporter cells, luciferase luminescence, 8 h | AID 1159606, 2016; in the data active = inhibition above about 50%
Shn3 3UTR inh: reduction of Shn3 3'UTR firefly luciferase signal, primary screen, Schnurri-3 inhibitor project, cell-based, Clone20 osteoblasts, set 2. 360,000 compounds, 0.52% hits. Clone20 osteoblast Shn3 3'UTR firefly luciferase, 24 h. inhibition, % at 12.5 µM. AID 588674, 2011;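 active = mean inhibition of at least 75% with every replicate also reaching 75%; inconclusive = mean inhibition at least 75% but some replicate below; inactive = mean inhibition below 75%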;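 note: 0% = median of neutral control wells and 100% = pilot-screen positive control compound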
TRPM1 prom inh: inhibitors of MITF-dependent TRPM1 promoter reporter, primary screen, cell-based, SK-MEL-5, single point, luciferase. SK-MEL-5 TRPM1 promoter luciferase, 24 h. inhibition, % at 12.5 µM. 330,000 compounds, 0.83% hits. AID 488899, 2010;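 active = mean inhibition across replicates of 60% or more, whatever share of single replicates reaches that level; inconclusive = some that reach 60%, reason not given; inactive = mean inhibition across replicates below 60%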
HIF-2a block: HIF-2a reporter inhibitors, primary screen, luminescence, 786-0 RCC cells; 786-0 RCC cells HIF-2a reporter, luciferase luminescence, overnight; inhibition, % at 18.8 µM; 360,000 compounds, 0.72% hits; AID 624352, 2012;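 active = inhibition of the luminescence signal of 40% or more relative to plate controls, in a single-dose primary screen at 18.75 µM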
LMP1 NFkB inh: EBV LMP1-driven NF-kappaB luciferase reporter inhibitors, primary screen, cell-based, luminescence, single point; LMP1-induced NF-kappaB luciferase reporter cells; inhibition, % at 12.5 µM; 350,000 compounds, 0.69% hits; AID 504558, 2011; in the data active = inhibition above about 41%; inconclusive = no clear call, values can overlap the other calls;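 note: 0% = neutral control wells and 100% = reference inhibitor control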
TROY signal inh: inhibitors of TROY-driven NF-kB signaling, primary screen, Q293 LMP1-TROYcd cells, NF-kB luciferase, uHTS | AID 1347056, 2019 | inhibition, % at 10 µM | 360,000 compounds, 0.98% hits | Q293 LMP1-TROYcd NF-kB luciferase reporter, 4 h;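 active = compounds whose plate-normalised and pattern-corrected inhibition of the luciferase reporter signal at the single screening dose is 50% or more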
Mdm2-MdmX confirm: retested Mdm2-MdmX interaction blockers, confirmation, cell-based, luminescence, single concentration, set 2; shares compounds with HIF-2a block; SaOS-2 split-luciferase Mdm2/MdmX complementation; inhibition, % at 8 µM; 740 compounds, 99% hits;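 active = mean inhibition of the luminescence signal across two replicates at or above 26 percent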
HIF-2a conf: HIF-2a reporter inhibitor retest, confirmation, luminescence, 786-0 RCC cells; shares compounds with HIF-2a block; HIF-2a luciferase reporter luminescence, overnight; 1,800 compounds, 56% hits; AID 651580, 2012; inhibition, % at 18.8 µM;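 active = mean inhibition across four replicates of at least 40 percent at the single tested concentration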
HIF-1a cs: HIF-1a luciferase reporter signal reduction – MiaPaCa-2 cells, single concentration, counter-screen for HIF-2a inhibitor project, confirmation | shares compounds with HIF-2a block | MiaPaCa-2 HIF-1a luciferase reporter, desferoxamine, overnight | inhibition, % at 18.8 µM | 1,800 compounds, 72% hits;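 active = mean inhibition of the reporter signal across four replicates at the single tested dose of 50% or more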
Active calls of the source: *; ? = inconclusive; / = no result shown. The list is not random: actives were taken first. Their share in the collection is about 3.4%.

SMILES	TWEAK-Fn14 inh	Shn3 3UTR inh	TRPM1 prom inh	HIF-2a block	LMP1 NFkB inh	TROY signal inh	HIF-2a conf	HIF-1a cs	others
CCN1CCN(CCNC(=O)c2ccc(/C=C3/Sc4ccccc4N(Cc4ccccc4C)C3=O)cc2)CC1	-76	-8	-6	19	-6	42	/	/
Cc1ccc(/C=N/N2CCN(Cc3ccccc3)CC2)cc1	-5	-30	-13	-104	-3	-64	/	/
Cc1cccc(/C=N/Nc2ccc3ccccc3n2)c1	93*	49	76*	52*	74*	84*	88*	90*
CCCCCCCCC[n+]1cccc2c3ccccc3ccc21	32	89*	93*	-45	48*	44	/	/	Mdm2-MdmX confirm=101*
Cc1cccc(N2CCN(C(=S)Nc3ccc4nc(N5CCN(C)CC5)cc(C)c4c3)CC2)c1C	-84	85	96*	82*	82*	8	-3	105*
C=CCn1c(C)cc(C(=O)Cn2ncc(Cl)c(Cl)c2=O)c1C	48	64	67*	94*	-47	-23	3	105*
O=C(c1ccc(Br)cc1)C(CN1CCOCC1)c1ccccc1 (stereo not drawn)	58*	96*	40	70*	-8	0	-10	-31
CC(C)(C)C(=O)NCc1ccc(C(=O)CSc2nnc3n2CCCCC3)s1	-1	-11	/	-2	-4	11	/	/
COC(=O)c1ccccc1NC(=O)CSc1nc(Nc2ccccc2)nc(N2CCOCC2)n1	13	22	-51	41*	-6	1	28	70*
CCN1CCN(CCCNC(=O)c2ccc(/C=C3/Sc4ccccc4N(Cc4ccccc4F)C3=O)cc2)CC1	7	-22	42	91*	0	60*	-21	102*
O=C(Nc1ccc(Oc2ccccc2)cc1)c1csc([C@@H]2C[C@H](O)[C@@H](CO)O2)n1	17	34	/	-85	/	19	/	/
O=[N+]([O-])/C=C/c1cn(Cc2ccccc2)c2ccccc12	22	22	19	43*	2	-10	71*	105*
O=C(CN1C(=O)NC(CCc2ccccc2)C1=O)Nc1cccc(Br)c1 (stereo not drawn)	-7	0	5	-1	-9	-6	/	/
COc1ccc(C(=O)/C=C/c2ccc(O)cc2)c(O)c1C/C=C(\C)CCC=C(C)C	-2	47	/	-18	-20	-17	/	/
C[C@@H]1CCCCO[C@H](CN(C)S(=O)(=O)c2cn(C)cn2)[C@@H](C)CN([C@H](C)CO)C(=O)c2cc(NC(=O)c3ccncc3)ccc2O1	-6	-9	/	3	-4	-1	/	/
COc1ccc(-c2ccc(-c3cc(=O)oc4c(C(C)C)ccc(C)c34)cc2)cc1	33	27	4	-21	7	11	/	/
Cc1cccc(CS(=O)(=O)c2ncc(Cl)c(C(=O)NCc3ccc4c(c3)OCO4)n2)c1	89*	94*	?	62*	-2	69*	49*	47
CN(C(=O)c1cccc(NC(=O)Cc2ccc(NC(=O)C3CCCN(C(=O)C4CC4)C3)cc2)c1)C1CCCC1 (stereo not drawn)	-1	-3	-1	-10	7	-6	/	/
CCOc1ccc(N(C(C)C(=O)NN=C2CCCCCCC2)S(C)(=O)=O)cc1 (stereo not drawn)	0	-16	2	20	12	-26	/	/
COc1ccc(S(=O)(=O)N(C)CC(=O)NCc2ccco2)cc1OC	11	-1	4	-4	-1	-8	/	/
O=C(Nc1ccccn1)c1cc2ccccc2o1	96*	-22	62*	45*	46*	70*	70*	61*
